High-throughput results (PubChem)
Lassa entry inh: qHTS for Inhibitors of binding or entry into cells for Lassa Virus. Lassa virus pseudotype entry inhibition, cell reporter. Potency, µM (doses to about 37.9 µM), hits mostly inhibitors. 300,000 compounds, 1.2% hits. AID 540256, 2011; calls by dose curve; tested in HEK293 cells; note: nearly all actives have a fitted effect of over 50% in size
Vaccinia mCherry: qHTS for Stage-Specific Inhibitors of Vaccinia Orthopoxvirus: mCherry Reporter Primary qHTS; Potency, µM (top dose mostly 36.5 µM), actives largely listed as inhibitors; Vaccinia virus mCherry reporter infection, fluorescence; 310,000 compounds, 0.63% hits; calls by dose curve; tested in A549 cells; note: nearly all actives have a fitted effect of over 35% in size
FMDV inh: High Throughput Screening for Foot and Mouth Disease Virus Antivirals; 410,000 compounds, 1.2% hits; Potency, µM (highest dose often 57.9 µM), usual class: inhibitors; FMDV antiviral cell-based qHTS; calls by dose curve; tested in HEK293T cells; note: read-out not given here; nearly all actives have a fitted effect of over 45% in size
VACV Venus inh: qHTS for Stage-Specific Inhibitors of Vaccinia Orthopoxvirus: Venus Reporter Primary qHTS. Vaccinia virus Venus reporter expression, fluorescence. Potency, µM (doses to about 36.5 µM), hits mostly inhibitors. 330,000 compounds, 0.46% hits; calls by dose curve; tested in A549 cells; note: nearly all actives have a fitted effect of over 30% in size
Marburg entry inh: qHTS for inhibitors of binding or entry into cells for Marburg Virus. Marburg virus pseudotyped entry inhibition, cell reporter. Potency, µM (top dose mostly 37.8 µM), most hits filed as inhibitors. 300,000 compounds, 1.8% hits; calls by dose curve; tested in HEK293 cells
HCV inhibitor: qHTS Assay for Inhibitors of Hepatitis C Virus (HCV) | Potency, µM (doses to about 41.8 µM), hits mostly inhibitors | 340,000 compounds, 3.4% hits | AID 651820, 2012 | Huh7.5.1 HCVcc-Cre infection, luciferase reporter, 44 h; active = well fitted inhibition curve with a large enough effect; inconclusive = small, poorly fitted or top-dose-only effect, or another doubt; inactive = no such curve, though single readings can be large or run the other way
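After 44 h co-culture of compound, cells and HCVcc-Cre (~0.5 moi), substrate is added for 15 min at room temperature and luciferase measured over 15 sec. Cells were seeded at 1,000/well and pre-cultured 4 h.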
A number is an active result; – = inactive; ? = inconclusive; · = no result shown. Only some compounds are listed: those with a hit (about 5.3% of all), similar ones and a draw of the others.

SMILES	Lassa entry inh	Vaccinia mCherry	FMDV inh	VACV Venus inh	Marburg entry inh	HCV inhibitor
CC(=O)Nc1ccc(S(=O)(=O)Nc2cccc(-c3ccc(N4CCCCCC4)nn3)c2)cc1	–	–	–	–	·	·
Nc1c(C(=O)NCCC2=CCCCC2)sc2ccc(S(=O)(=O)N3CCCCC3)cc12	?	·	–	·	?	–
CC(=O)N1CCc2c(sc(NC(=O)C3CCCN3S(=O)(=O)c3cccs3)c2C(N)=O)C1 (centres undefined)	–	–	28µM	–	–	–
COc1cc(-c2nc(C)cnc2C)cc2c1OCCN(C(=O)Cn1nc(-c3ccccc3)c3ccccc3c1=O)C2	·	–	–	–	·	·
COc1ccc(NC(=O)c2cnn(-c3ccc(C)c(C)c3)c2C2CCNCC2)cc1OC	–	–	–	–	·	·
Cc1ccc(NC(=O)c2cnc(N3CCN(c4ccccn4)CC3)c3ccccc23)c(Br)c1	?	?	6.3µM	?	?	7.1µM
CC1CCN(C(=O)CCN2C(=O)/C(=C/c3cccs3)SC2=S)CC1	5.6µM	?	–	–	?	?
S=C(NCc1ccc2[nH]c3c(c2c1)CCCC3)Nc1ccccc1	–	–	–	–	–	?
Cc1ccc2c(c1)-c1ncc(C(=O)c3ccccc3O)cc1CO2	–	–	–	–	–	·
COc1cccc(N2CCN(C(=O)c3ccc4nc[nH]c4c3)CC2)c1	–	–	–	–	–	–
CCCCNc1c(-c2ccc(OC)c(SC(C)CC)c2)nc2ccc(Cl)cn12 (centres undefined)	·	–	–	–	·	?
CCC(C)(C)c1ccc(Oc2ccc(N)cc2)cc1	?	–	1.12µM	?	3.98µM	4.47µM
Cc1ccc(N/C=C/C(=O)c2cccs2)cc1C	10µM	–	?	–	?	?
CC(C)(C)c1ccc(C(=O)N2CCC(=O)N(C(COCc3ccccc3)Cc3ccccc3)CC2)cc1 (centres undefined)	8.2µM	–	?	?	?	?
CC(NC(=S)NC1CCCCC1)c1ccc(C(C)(C)C)cc1 (centres undefined)	?	–	–	?	?	?
CCOC(=O)Cc1c(C)nc2c(-c3ccc(OC)c(OC)c3)c(C)nn2c1C	?	–	?	–	–	·
COc1ccc(C(=O)C[n+]2cccc3cc(Cl)ccc32)cc1	·	–	·	–	·	·
NC(=O)c1csc(C2OC(CO)C(O)C2O)n1 (centres undefined)	·	–	–	–	·	·
CCN(CC)c1ccc(/C=N/Nc2nc(C)cc(=O)[nH]2)c(O)c1	0.82µM	0.891µM	–	?	0.517µM	3.98µM
O=C(CC1N=C2c3ccccc3N=C(SCc3cccc(F)c3)N2C1=O)NCc1ccc2c(c1)OCO2 (centres undefined)	–	–	–	–	·	·
O=C(N/N=C/c1sc(N2CCOCC2)nc1-c1ccccc1)c1ccccc1O	1.3µM	?	–	?	7.9µM	?
CC1Cc2cc(S(=O)(=O)NCc3ccccc3Cl)ccc2N1C(=O)C1CCC1 (centres undefined)	?	–	–	–	·	·
COc1ccc(C(=O)NC(=S)NNC(=O)c2ccccc2O)cc1	–	12.6µM	–	?	12.6µM	–
Cc1cc(NC(=O)CCCSc2nc(-c3ccco3)cc(C(F)(F)F)n2)no1	?	·	–	–	–	–
CCN(CC(=O)Nc1ccc(NC(C)=O)cc1)C(=O)C1(c2ccc(Cl)cc2)CCC1	·	–	?	–	·	·
SMILES	Lassa entry inh	Vaccinia mCherry	FMDV inh	VACV Venus inh	Marburg entry inh	HCV inhibitor
O=C(NC1CCN(Cc2ccccc2)CC1)c1cccc(S(=O)(=O)Nc2ccc(SC(F)F)cc2)c1	·	·	?	·	·	2.82µM
O=C(COc1ccccc1Cl)Nc1ccc(S(=O)(=O)N2CCOCC2)cc1	–	–	–	–	?	–
CCOc1ccc(NC(=O)Cn2nnc(C(=O)NCCc3ccccc3)c2N)cc1	–	–	–	–	–	·
CCN(CC)c1ccc(/C=N/NC(=O)c2cccc(S(=O)(=O)N3CCOCC3)c2)c(O)c1	?	1.78µM	?	?	?	?
O=C(c1ccccc1F)N(Cc1cc2cc3c(cc2nc1N1CCOCC1)CCC3)CC1CCCO1 (centres undefined)	·	–	–	–	·	·
CCOc1ccc(NC(=O)C[n+]2ccc(N(C)C)cc2)cc1	–	–	–	–	–	–
Cc1c(C(=O)N(C)Cc2cccc(F)c2)oc2c(Cl)cccc12	?	–	7.08µM	–	?	–
COC(=O)CSc1nc2c(c(-c3ccc(C)o3)c1C#N)CCCC2	–	·	–	·	–	5.6µM
CCN(CC)c1ccc2c(c1)CCCN2	·	·	·	·	·	11µM
COc1ccc(/C=N/NC(=O)CSCC(=O)Nc2ccccc2)cc1	·	·	–	·	·	–
CS(=O)(=O)c1ncc(Cl)c(C(=O)Nc2ccc(OC(F)F)cc2)n1	?	?	20µM	?	?	?
CCC(C)Sc1cccc(-c2nc3ccc(C)cn3c2NC2CCCCC2)c1 (centres undefined)	·	?	?	–	·	–
O=C(NC1CC1)C1CCN(S(=O)(=O)c2ccc(Cl)c([N+](=O)[O-])c2)CC1	·	·	?	·	·	13µM
CCOC(=O)c1ccc2nc(C)cc(Nc3ccc(OC(C)C)cc3)c2c1	?	–	?	–	?	·
CCOC(=O)C1(Cc2cccc(OC)c2)CCN(C/C=C/c2ccccc2)CC1	?	–	?	–	7.9µM	–
Cc1ccc(Cn2ccc(NC(=O)CCSc3nc(-c4ccco4)cc(C(F)(F)F)n3)n2)cc1	?	·	?	?	?	11µM
O=C(Nc1ccccc1N1CCN(C(=O)c2ccccc2)CC1)c1ccc([N+](=O)[O-])o1	–	11.2µM	–	?	?	?
O=C1[C@@H]2CC=C(Cl)C[C@H]2C(=O)N1CNc1ccccn1	·	·	·	·	–	·
C[C@@H]1CN(Cc2ccc3c(c2)CN(Cc2coc4ccccc4c2=O)CCO3)C[C@H](C)O1	·	–	–	–	·	·
CN(C)C(=O)c1ccc(-c2cc(NCc3cccnc3)ncn2)cc1	·	·	–	·	·	·
COc1ccccc1-c1c(C)nn2c(N3CCC(C(N)=O)CC3)cc(C)nc12	·	–	–	–	·	–
CCOC(=O)c1c(C)oc2c(F)c(F)c(F)c(F)c2c1=O	?	·	11µM	–	?	10µM
CCc1noc(C)c1C(=O)Nc1ccc(C)c(S(=O)(=O)N2CCCCCC2)c1	–	–	28µM	–	?	13µM
Cc1ccc(-c2ccc(/C=C3\SC(N4CCOCC4)=NC3=O)o2)cc1	?	?	–	?	?	12.6µM
Cc1ccc(-c2nnn(CC(=O)NC3CCN(Cc4ccccc4)CC3)n2)cc1	–	·	–	·	?	22.4µM
